# Compound activity from PubChem.
# A selection: hits, their analogues and other compounds. The true share with any hit is near 3.8%.
# tim10-1 inh: inhibits growth of tim10-1 mutant yeast; S. cerevisiae tim10-1 ts strain growth, BacTiter-Glo, 24 h; inhibition, % at 20 µM; hit rate 2.2% among 330,000;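 active = inhibition of at least 40%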;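 also: mutant grown at 25 °C; 0% = DMSO wells with yeast and 100% = wells holding no yeast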
# NLRP3 yeast inh: NALP3 inhibition in yeast | inhibition, % at 10 µM | Yeast reconstituted NLRP3/ASC/caspase-1, beta-gal luminescence, 24 h | hit rate 0.39% among 330,000;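 active = inhibition of 50% or more; inactive = inhibition below 50%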;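 also: plate controls were induced DMSO wells for no effect and uninduced yeast grown without galactose for full effect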
# CR mimetic SO: yeast age-related superoxide inhibition as caloric restriction mimetic; hit rate 0.18% among 330,000; superoxide response (% of plate mean), % at 10 µM; S. cerevisiae aged cells, superoxide DHE fluorescence; active compounds read low;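 active = superoxide response under a set limit, about three screen SD below normal, cut at about 65% in these data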;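 also: yeast aged for seven days with compound at 30 °C before DHE staining; 100% = average MFI of all compound-treated wells on the plate with controls excluded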
# TIM10 inh: TIM10 yeast growth inhibition; hit rate 1.4% among 330,000; inhibition, % at 10 µM; S. cerevisiae TIM10 strain growth, BacTiter-Glo luminescence, 24 h;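 active = inhibition of 40% or more at the single tested concentration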;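 also: wild-type TIM10 isogenic control strain grown at permissive 25 °C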
# tim23-1 inh: tim23-1 yeast growth inhibition. S. cerevisiae tim23-1 growth, BacTiter-Glo luminescence, 24 h. inhibition, % at 20 µM. hit rate 1.3% among 330,000;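 active = growth inhibition of the mutant yeast at or above 50%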;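 also: temperature-sensitive mutant grown at 25 °C; plate controls were DMSO-treated mutant yeast for no effect and medium wells lacking yeast for full effect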
# tim10-1 conf: tim10-1 yeast growth inhibition, confirmed; shares compounds with tim10-1 inh; S. cerevisiae tim10-1 ts strain growth, BacTiter-Glo, 24 h; inhibition, % at 20 µM; hit rate 56% among 7,400;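 active = inhibition of yeast growth at or above a set limit in either of two repeat tests at 20 µM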;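 also: tim10-1 mutant grown at permissive 25 °C to find synthetic lethal compounds; 0% = DMSO yeast wells and 100% = medium wells without yeast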
# Active calls of the source: *; i = inactive; . = no result given.
SMILES,tim10-1 inh,NLRP3 yeast inh,CR mimetic SO,TIM10 inh,tim23-1 inh,tim10-1 conf
COc1ccc(CCNC(=O)COc2ccccc2[N+](=O)[O-])cc1OC,13,-10,108,-4,11,.
CC(C)CC(C(=O)OCC(=O)Nc1cccc(Cl)c1)N1C(=O)C2CC=CCC2C1=O (stereo unspecified),22,27,108,32,32,.
CCOc1cc(S(=O)(=O)NCCCN2CCOCC2)ccc1F,2,0,100,-5,8,.
CC1=CC(C)(C)Nc2ccc(OC(=O)CCN3C(=O)c4ccccc4C3=O)cc21,40*,14,93,38,37,32*
Cc1cccc(NC(=S)NC(=O)c2cccs2)n1,45*,10,78,21,47,31
Cc1cccc(-c2onc3ccc(C(=O)/C=C/N(C)C)cc23)c1,48*,27,95,12,27,28
CN(C)/C=C/C(=O)c1ccc2noc(-c3ccc(F)cc3)c2c1,42*,8,67,9,31,13
Cc1ccc(C)c(NC2CCCCC2NS(=O)(=O)c2ccccc2)c1 (stereo unspecified),46*,5,100,25,37,22
CCN(CC)c1ncn(Cc2c(Cl)cccc2Cl)c2ncnc1-2,42*,11,84,9,39,36*
CCCCN(C(=O)Cc1coc2cc(C)c(C)cc12)c1c(N)n(Cc2ccccc2)c(=O)[nH]c1=O,3,17,103,-2,-3,.
CCOc1c2c(nc3ccc(Cl)cc13)CCC2,41*,16,92,7,35,32*
CCCCN(C(=O)Cc1ccc2c(c1)OCCO2)c1c(N)n(CCC)c(=O)[nH]c1=O,-11,14,86,-5,-4,.
O=C(NCC1CCCO1)/C(=C\c1ccccc1F)NC(=O)c1ccccc1 (stereo unspecified),0,-5,93,-7,-8,.
CN(C)c1cccc(C(=O)Nc2cccc(F)c2)c1,11,31,102,22,32,.
NS(=O)(=O)c1ccc(CCNC(=O)c2ccc3c(=O)n4c(nc3c2)CCCCC4)cc1,4,-1,107,18,1,.
O=C(CN1C(=O)CCSc2ccccc21)NC1CCCCC1,29,4,130,4,24,.
Clc1ccccc1C1Nc2cccc3cccc(c23)N1,43*,22,91,23,35,34*
O=C(Nc1ccc(OCC(F)(F)C(F)F)c(C(F)(F)F)c1)c1ccccc1,26,14,110,28,12,.
C[C@H]1C=CC(=O)O[C@H]1c1ccccc1,48*,-32,90,36,44,52*
COc1cccc(CN2C(=O)[C@H]3Cc4c([nH]c5ccccc45)C(C)(C)N3C2=O)c1,45*,5,.,35,31,30
CC(C)CCC(C(=O)O)C(C)CC(=O)Nc1ccn(-c2ccccc2)n1 (stereo unspecified),-4,-10,106,13,20,.
CCOC(=O)c1c(N2C(=O)C3CC(C)=C(C)CC3C2=O)sc(C)c1C (stereo unspecified),40*,5,114,12,40,11
CN(CCCC(=O)NCCc1ccccc1)S(=O)(=O)c1ccc([N+](=O)[O-])cc1,30,10,116,4,7,.
Cc1cc(C)c2cc(C#N)c(N3CCCN(C(=S)NCCCN(C)C)CC3)nc2c1,40*,17,93,32,36,31*
C/C(=N\NC(=O)c1nnn(-c2nonc2N)c1CN(C)c1ccccc1)c1ccccc1O,62*,21,117,25,26,3
SMILES,tim10-1 inh,NLRP3 yeast inh,CR mimetic SO,TIM10 inh,tim23-1 inh,tim10-1 conf
CC(=O)c1ccc(NC(=S)Nc2cccc3ccccc23)cc1,41*,17,90,29,23,22
Cc1ccc(NC(=O)Cn2c(C)cc(C)c(C#N)c2=O)c(Cl)c1,-14,25,109,2,21,.
O=[N+]([O-])c1ccc(CN2CCN(Cc3c[nH]c4ccccc34)CC2)cc1,9,28,88,7,8,.
CC(C)CC(NS(=O)(=O)c1cc(C(=O)O)ccc1Cl)C(=O)O (stereo unspecified),4,-5,93,5,6,.
Cc1cccc(NC(=S)NCC(C)CSc2ccc(Cl)cc2)c1 (stereo unspecified),25,13,105,29,23,.
N/C(Cc1cccs1)=N\OC(=O)COc1ccc(Cl)cc1Cl,49*,26,94,26,44,52*
Clc1ccc(-n2ncc3c(NCc4ccco4)ncnc32)cc1,23,16,i,13,16,.
Clc1ccc(C2CC(c3cccs3)n3ncnc3N2)c(Cl)c1 (stereo unspecified),41*,0,102,34,45,25
O=C(/C=C/c1c(Cl)cccc1Cl)N1CCOCC1,-6,12,92,-7,-1,.
COc1ccc(N(C(C)C(=O)Nc2ccc(S(=O)(=O)N3CCCCC3)cc2)S(C)(=O)=O)cc1 (stereo unspecified),14,10,95,-7,12,.
O=C(Nc1cccc(C(F)(F)F)c1)N(Cc1ccc(Cl)cc1)CC(O)C(F)(F)F (stereo unspecified),47*,6,106,18,44,26
CC(C)(C)c1csc(SCC(=O)Nc2ccc(Cl)cn2)n1,43*,28,97,23,38,30
COc1ccc2c(c1)C(=O)C(=O)N2CC1COc2ccccc2O1 (stereo unspecified),40,14,104,8,38,.
CN(C)CCC(=O)N1c2ccccc2Sc2ccc(C(F)(F)F)cc21,22,25,100,16,26,.
COc1ccc(S(=O)(=O)N2CCN(C(=O)c3ccc([N+](=O)[O-])o3)CC2)cc1,51*,27,101,28,35,45*
COc1cc(C(=O)Nc2nnc(C3=COCCO3)o2)cc(OC)c1OC,9,1,106,-8,11,.
CC1Cc2cc(S(=O)(=O)N3CCCC(C(=O)N4CCCCC4)C3)ccc2N1C(=O)C1CC1 (stereo unspecified),43*,-1,95,-6,27,-27
C/C(=N\NC(=S)NCCc1ccccc1)c1ccc(O)cc1O,43*,17,126,30,33,3
COC(CNC(=O)c1cnn2c(C)c(Cc3ccccc3)c(C)nc12)OC,40*,8,115,-2,26,24
O=c1c2cn[nH]c2nc(SCc2ccccc2F)n1-c1ccc(Br)cc1,42*,8,105,23,39,23
O=C(CNC(=O)COc1ccccc1)NCc1cccnc1,1,-7,97,-2,2,.
O=C(Cc1ccc(S(=O)(=O)N2CCOCC2)s1)Nc1ccc2c(c1)CCC2,41*,-4,114,31,27,17
CCOc1ccc2nc(SCC(=O)c3ccc(C)s3)sc2c1,-3,33,107,10,-4,.
Cc1ccc(Sc2ncnc3onc(C)c23)cc1,41*,43,117,6,32,21
